This passage reports inhibition results from PubChem BioAssay AID2315 (National Center for Advancing Translational Sciences (NCATS), 2010).

In all, about 290,000 compounds went through this assay and about 27,000 (9.3%) were called active. Cut-off read from the data, not from the text of the source: active = inhibition mostly above about 28% (no sharp cut-off); inactive = mostly below about 43%. The entries come from a sample that favours actives as a whole.

The test in a line: A qHTS for Small Molecule Inhibitors of Shiga Toxin. Note: 0% is about no effect. The following applies: Vero cells, Shiga toxin protein synthesis inhibition reporter; at 38.7 µM, active compounds read high.
As a reminder, the inhibition is the relative decrease from the control value, in per cent. Turning to `O=C(Nc1ccc(NC(=O)c2ccccc2F)cc1)c1ccccc1F`, the inhibition was -6.19% (inactive). Under `COc1cccc(CNS(=O)(=O)c2csc(C(N)=O)c2)c1` stands 9.09% (inactive). Under `CN(C)CCNc1ccc(-c2n[nH]c(=O)c3ccccc23)cc1[N+](=O)[O-]` stands -10.6% (inactive); under `CN1C(=O)/C(=N/OC(=O)c2ccccc2Br)c2ccccc21`, -3.77% (inactive).

Consider `CC(Cc1cccs1)N(Cc1ccc(Cl)cc1)C(=O)c1ccncc1` (stereo unspecified), for which the inhibition is -3.64% (inactive). The result for `CC1CCN(CCC(=O)Nc2ccccc2)CC1` reads -4.96% (inactive); that for `O=C(CCCCCn1c(=S)[nH]c2ccsc2c1=O)NC1CCCCC1`, -10.2% (inactive); that for `Oc1cccc2ccc(/C=C/c3ccc(Br)s3)nc12`, 112% (active). For `COC(=O)C1CCN(C(=O)c2cc(=O)[nH]c3ccccc23)CC1`, the inhibition was -11.7% (inactive). The result for `COc1ccc(C(=O)NC2CC2)cc1OC1CCN(C/C=C/c2ccccc2)CC1` reads -9.42% (inactive). For the compound `Cc1ccc(NC(=O)C2CC2c2ccccc2)cc1` (stereo unspecified), the inhibition was 32% (active). The result for `CCOc1cc(/C=N/O)ccc1OCc1ccccc1F` reads 40.7% (active). Consider `N#Cc1nc(Cc2ccccc2)oc1NCCc1ccccc1`, for which the inhibition was 64.7% (active). Under `COC(=O)CSc1nnc(NC(=O)CCc2ccccc2)s1` stands 10.7% (inactive). The result for `N#Cc1ccc(C(=O)Nc2cccc3cccnc23)c(F)c1` reads -0.419% (inactive); that for `CC(=O)N1CCN(CC(=O)Nc2ccc(C)c(F)c2)CC1`, -1.77% (inactive); that for `CCCCn1c(=O)c(C(C)=O)c(O)c2ccccc21`, -12.1% (inactive). Take `COc1ccc(C(=O)CSc2nnc(-c3ccco3)o2)cc1`: the inhibition was 10.9% (inactive).

For the compound `CN(Cc1nc2ccccc2s1)C(=O)c1ccc(F)cc1`, the inhibition is 27.2% (inactive). The result for `Cc1ccc(CNC(=O)C2CCN(S(=O)(=O)c3ccc4nc5c(c(C(=O)O)c4c3)CC(C)CC5)CC2)cc1` (stereo unspecified) reads 19.6% (inactive). The result for `N#Cc1cc([N+](=O)[O-])ccc1NCC1CCCO1` (stereo unspecified) reads -5.89% (inactive); that for `CC(C)CNC(=O)C(=O)NCc1ccccc1`, 15.5% (inactive); that for `Cc1sc2ncn(CC(=O)NCCCC(=O)N3CCN(c4ccccc4F)CC3)c(=O)c2c1C`, -6.47% (inactive). Take `COc1ccc(S(=O)(=O)Nc2ccc(O)c(Sc3nc4ccccc4s3)c2)cc1`: the inhibition is -14.7% (inactive). Under `CC(NS(=O)(=O)c1ccc(OCC(=O)N2CCCC2)cc1)c1ccccc1` (stereo unspecified) stands -8.81% (inactive). Under `CCCCSc1nnc(-c2ccc(C)cc2)o1` stands 63.2% (active); under `COc1ccc(C(=O)CC(=O)C(=O)Nc2cc([N+](=O)[O-])ccc2OC)cc1`, -3.5% (inactive). `Cc1cc(C)nc(S/C=C/C(=O)c2ccccc2)n1`: the inhibition was 159% (active).

For `CC(C)(C)NC(=O)NCc1ccco1`, the inhibition is 12.4% (inactive).

As for `COc1cc(OC)c(C(=O)NCc2ccc3c(c2)OCO3)cc1OC`, the inhibition was -10.8% (inactive).

In the case of `C=CCn1c(SCC(=O)NCCCO)nc2sc3c(c2c1=O)CCC3`, the inhibition was 8.99% (inactive). Regarding `Cc1ccc(C(=O)Nc2ccc(C)c(S(=O)(=O)N(C)C)c2)s1`, the inhibition was 64.1% (active).

For `O=C(OCCN=C1NS(=O)(=O)c2ccccc21)c1cccc([N+](=O)[O-])c1`, the inhibition is -7.24% (inactive). Under `N#Cc1cccc(CSc2ncnc(N)n2)c1` stands 3.32% (inactive); under `Oc1ccccc1CN1CCN(C(c2ccccc2)c2ccccc2)CC1`, -6.21% (inactive); under `Cc1ccccc1NC(=O)C1CCCN(C(=O)NCc2ccccc2)C1` (stereo unspecified), -9.33% (inactive). On to `C/C(=N\NC(=O)Cc1ccc(F)cc1)c1ccc(F)cc1`, for which the inhibition is 11.6% (inactive). The result for `CC(=O)N1CCN(CC(C)(C)NS(=O)(=O)c2ccc(C)cc2)CC1` reads -4.99% (inactive). On to `CCc1ccc(C(=O)NN=C2CCCCCC2)s1`, for which the inhibition was 50.4% (active). The result for `CCCCc1ccc(NC(=S)NCCCN2CCOCC2)cc1` reads -8.23% (inactive); that for `COC(=O)c1cccc(NS(C)(=O)=O)c1`, 7.52% (inactive); that for `Oc1ccc(CNc2ccccc2O)cc1`, 120% (active). Under `COc1ccc2cc(C(=O)NCC3CCCO3)[nH]c2c1` (stereo unspecified) stands 81.7% (active). Turning to `CC(C)c1ccc(N(C(=O)c2ccco2)C(C(=O)NC2CCCC2)c2cccnc2)cc1` (stereo unspecified), the inhibition is 22.5% (inactive). The result for `CCN(CC(=O)N1CCCC1)S(=O)(=O)c1ccc(F)cc1` reads -4.28% (inactive).

As to `COc1ccccc1CCNS(=O)(=O)c1cc2c3c(c1)C(C)C(=O)N3CCC2` (stereo unspecified), the inhibition is -4.37% (inactive).

For the compound `Cc1cc(-c2n[nH]c(=S)n2-c2ccc(C)c(C)c2)no1`, the inhibition is 6.5% (inactive).

Consider `CCCCNC(=O)CCn1nc(-c2ccc(Cl)cc2)ccc1=O`, for which the inhibition is -6.39% (inactive).

For `CCN(CC)S(=O)(=O)c1ccc(N2CCOCC2)c(NC(=O)C2CSC3(C)CCC(=O)N23)c1` (stereo unspecified), the inhibition is -6.24% (inactive).

In the case of `Cc1ccccc1C(=O)N1CCC(C(=O)Nc2ccc(S(=O)(=O)N(C)C(C)C)cc2)CC1`, the inhibition is 24.6% (inactive).

Regarding `COc1cc(NC(=O)CN2C(=O)NC(C)(c3ccc(OC(F)F)cc3)C2=O)cc(OC)c1OC` (stereo unspecified), the inhibition was -3.05% (inactive). Under `CCCS(=O)(=O)Nc1ccc(-c2cn3c(n2)SCC3)cc1` stands 27.3% (inactive); under `CCOc1cccc(C(=O)Nc2cnn(Cc3ccccc3)c2)c1`, 17.4% (inactive). With `COc1cccc(-c2cccc(NC(=O)C3CCN(C4CCC4)CC3)c2)c1`, the inhibition was -10.9% (inactive). The result for `CCNC(=O)COC(=O)CCNC(=O)c1cccc(C)c1` reads 43.3% (inactive); that for `COCCN1C(=O)N(c2ccc(Cl)cc2)C(=O)C1CC(=O)Nc1cc(OC)cc(OC)c1` (stereo unspecified), 0.637% (inactive). Under `CCOc1ccccc1NC(=O)CCS(=O)(=O)c1cccc2nsnc12` stands -10.2% (inactive); under `Nc1nnc(SCCN2C(=O)c3ccccc3S2(=O)=O)s1`, -8.37% (inactive); under `CCCc1ccc(OCCNC(=O)c2ccccc2Br)cc1`, 34.3% (inactive).

For `Cc1cc(N2C(=O)C(O)=C(C(=O)c3ccc(C)o3)C2c2ccc(OCc3ccccc3)cc2)no1` (stereo unspecified), the inhibition is -3.21% (inactive). Consider `O=S(=O)([N-]c1nc2ccccc2nc1-[n+]1ccc(Cc2ccccc2)cc1)c1ccc(Br)s1`, for which the inhibition was 47.8% (active).
